DAGLB inhibitor: blocks human DAGLB lipase activity; Q8NCG7; HEK293T DAGLB membrane lysate, EnzChek fluorogenic substrate; inhibition, % at 5.17 µM; actives 0.059% (n = 340,000); AID 504411; in the data active = inhibition above about 34%
sPLA2-III inh: Blocks human group III sPLA2 activity; Q9NZ20; QFRET BODIPY PC-A2 liposome hydrolysis, fluorescence; inhibition, % at 12.2 µM; AID 743126; actives 0.56% (n = 370,000);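 active = inhibition above mean plus 3 SD of compounds lying within the high and low control bounds, cut at about 19% in these data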
NadD block: NadD (S. aureus) enzyme inhibition; purified NadD enzyme, colorimetric absorbance read-out; inhibition, % at 20 µM; actives 0.78% (n = 360,000); AID 602399; in the data active = inhibition above about 26%
ARNT-TACC3 inh: ARNT/TACC3 interaction disruption; Q9Y6A5; AlphaScreen His-ARNT PAS-B/GST-TACC3 binding, luminescence; TACC3 fragment carries E629A point mutation; inhibition, % at 9.99 µM; actives 0.66% (n = 390,000); AID 623870;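 active = mean inhibition of replicates at least 50% and at least half of replicates each reaching 50%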
Neddylation inh: cullin neddylation inhibition; P61081+Q13564; TR-FRET cullin neddylation, biochemical; inhibition, % at 25 µM; actives 0.58% (n = 360,000); AID 651699; in the data active = inhibition above about 36%
Numbers stand for hits; n = inactive; x = no result given. The list is not random: actives were taken first. Their share in the collection is about 2%.

SMILES	DAGLB inhibitor	sPLA2-III inh	NadD block	ARNT-TACC3 inh	Neddylation inh
COc1ccc(C2NC(=S)NC3=C2CCCC3=C2SCCS2)cc1 (configuration not stated)	n	n	61	n	n
C/C=C/c1ccc2c(c1)O[C@@H](CN(C)CC1CCOCC1)[C@H](C)CN([C@@H](C)CO)S2(=O)=O	x	x	x	n	x
CC(C)NC(=O)N1CCCCN2[C@H](CO)[C@@H](c3ccc(C#Cc4ccccc4F)cc3)[C@H]2C1	x	x	x	n	x
CN1CCN(C(=O)C[C@@H]2CC[C@@H]3[C@H](COC[C@@H](O)CN3C(=O)C3CC3)O2)CC1	x	x	x	n	x
CCc1ccccc1Nc1ccc(C(=O)O)cc1N	n	n	n	n	n
C[C@H]1CN([C@@H](C)CO)C(=O)c2cccc(NC(=O)C3CCOCC3)c2O[C@@H]1CN(C)CC1CC1	x	x	x	n	x
CCOC(=O)c1ccc(Nc2nc(N)c3cc(OC)c(OC)cc3n2)cc1	n	x	n	n	45
CCCC#Cc1ccc2c(c1)O[C@H](CN(C)Cc1ccc3c(c1)OCO3)[C@H](C)CN([C@H](C)CO)S2(=O)=O	x	x	x	n	x
Cc1c(N=Nc2c(-c3ccc([N+](=O)[O-])cc3)[nH]n(C(N)=S)c2=O)cccc1[N+](=O)[O-]	n	n	81	n	n
COc1ccc(Cl)cc1NC(=O)COC(=O)c1cc(NS(=O)(=O)c2cccs2)ccc1O	n	n	33	n	n
CCN(CC(=O)Nc1ccc(NC(C)=O)cc1)C(=O)/C=C/c1cn(-c2ccccc2)nc1-c1cccs1	n	n	n	n	50.0
O=C(CSc1nnc(-c2ccc(O)cc2)n1Cc1ccco1)c1ccccc1	n	n	n	n	n
O=C(N/N=C1\C/C(=N\NC(=O)c2ccncc2)c2ccccc21)c1ccncc1	n	n	n	67	n
CC(=O)Nc1ccc(S(=O)(=O)Nc2nc3ccccc3nc2Nc2ccc(C(=O)O)c(O)c2)cc1	n	n	n	40	n
N=C1/C(=C/c2ccc(OCc3ccccc3F)cc2)C(=O)N=C2SC(CC(=O)N3CCOCC3)=NN12	n	n	33	n	n
CCOc1ccc(C(C)=O)cc1CSC(=N)N	n	n	n	x	n
CS(=O)(=O)N(CC(=O)NCCC1=CCCCC1)C1CCCCC1	n	n	n	n	n
CN(C)c1ccc(/C=C(\NC(=O)c2ccccc2)C(=O)NCCCn2ccnc2)cc1	n	n	n	54	n
C[C@H]1CN([C@@H](C)CO)C(=O)c2cc(NC(=O)Nc3ccc(C(F)(F)F)cc3)ccc2O[C@H]1CN(C)C(=O)Nc1ccccc1	x	x	x	n	x
CC(C)CC#Cc1ccc2c(c1)O[C@@H](CN(C)Cc1ccc(C(=O)O)cc1)[C@H](C)CN([C@@H](C)CO)S2(=O)=O	x	x	x	n	x
CCCC(=O)Nc1ccc2c(c1)OC[C@H](C)N(Cc1ccccc1F)C[C@H](C)[C@@H](OC)CN(C)C2=O	x	x	x	n	x
CC(C)NC(=O)N(C)C[C@@H]1Oc2ncc(-c3cccc(C#N)c3)cc2C(=O)N([C@H](C)CO)C[C@H]1C	x	x	x	n	x
CCC(=O)Nc1ccc2c(c1)OC[C@@H](C)N(S(=O)(=O)c1cn(C)cn1)C[C@@H](C)[C@H](OC)CN(C)C2=O	x	x	x	n	x
N=C1/C(=C\c2ccc(OC(=O)c3ccccc3Cl)cc2)C(=O)N=C2SC(N3CCOCC3)=NN12	n	n	48	n	n
CC(=O)Nc1ccc(Nc2nnc(-c3ccc(C)c(S(=O)(=O)NCC4CCCO4)c3)c3ccccc23)cc1 (configuration not stated)	n	n	n	n	n
SMILES	DAGLB inhibitor	sPLA2-III inh	NadD block	ARNT-TACC3 inh	Neddylation inh
N=c1c(-c2nc3ccccc3[nH]2)cc(C(=O)c2ccco2)nn1-c1ccccc1	n	25	n	n	n
CNC[C@H]1OCCCC[C@H](C)Oc2ccc(NC(=O)NC3CCCCC3)cc2C(=O)N([C@H](C)CO)C[C@@H]1C	x	x	x	n	x
O=S(=O)(N[C@@H]1CC[C@H](CCn2cc(-c3ccccn3)nn2)O[C@@H]1CO)c1cccc(F)c1	x	x	x	92	x
COCCCn1c(-c2ccc(Cl)cc2)n[nH]c1=S	n	n	n	n	n
Oc1[nH]c2ccccc2c1N=NC(=S)N1CCOCC1	n	x	n	66	n
Cc1cc(C)c2nc(-c3ccccn3)cc(C(=O)Nc3ccc(S(=O)(=O)Nc4onc(C)c4C)cc3)c2c1	x	x	41	n	n
Cc1ccc(Cl)cc1NC(=O)C[n+]1ccc(Cc2ccc([N+](=O)[O-])cc2)cc1	n	n	n	51	n
COCc1c(C(=O)N/N=C\c2ccccn2)nnn1-c1nonc1N	n	n	n	74	n
CCCCN(CC)Cc1c(O)ccc2c(-c3ccccc3)cc(=O)oc12	n	n	n	n	42.6
Oc1ccc(N=Nc2c(O)ccc3ccccc23)cc1	49	n	n	n	n
COCC#Cc1ccc2c(c1)O[C@H](CN(C)CC1CCOCC1)[C@@H](C)CN([C@H](C)CO)S2(=O)=O	x	x	x	n	x
Cc1c(NC(=S)N/N=C/C=C/c2ccccc2)c(=O)n(-c2ccccc2)n1C	n	n	n	n	n
CCNC(=O)C[C@H]1CC[C@@H]2[C@H](COc3ccc(NC(=O)NC(C)C)cc3C(=O)N2C)O1	x	x	x	n	x
O=S1(=O)N=C(N/N=C/c2cccs2)c2ccccc21	n	n	n	66	n
CCOc1cc(/C=C2\SC(=S)N(N3CCOCC3)C2=O)ccc1O	n	n	n	n	n
CN1CCC(=O)N(CCOc2ccccc2)CC1	n	n	n	60	n
COc1ccc(-c2cc(=O)c3cc(O)ccc3o2)cc1	n	n	n	n	49.8
C[C@@H](NC(=O)C[C@@H]1C[C@H]2c3cc(NC(=O)Nc4ccccc4F)ccc3O[C@H]2[C@@H](CO)O1)c1ccccc1	x	x	x	n	x
CO[C@@H]1CN(C)C(=O)c2cc(NC(=O)C3CC3)ccc2OC[C@@H](C)N(C(=O)C2CCCCC2)C[C@H]1C	x	x	x	n	x
O=C(C[C@@H]1C=C[C@@H](NS(=O)(=O)c2ccccc2F)[C@@H](CO)O1)NCCCN1CCOCC1	x	x	x	n	x
COc1cc(/C=C2\C(=N)N3N=C(N4CCOCC4)SC3=NC2=O)ccc1OC(=O)c1ccccc1	n	n	37	n	n
C[C@@H]1CN([C@@H](C)CO)C(=O)Cc2cc(N(C)C)ccc2O[C@@H]1CN(C)C(=O)Nc1ccc(C(F)(F)F)cc1	x	x	x	n	x
Cc1ccc(/C=C/C(=O)Nc2nn[nH]n2)o1	n	n	n	61	n
COc1ccc(/C=N/Nc2nc(C(=O)O)cs2)cc1	n	n	n	45	n
CCOCCCNC(=O)C(NC(=O)c1ccccc1O)c1ccc(Cl)cc1 (configuration not stated)	n	x	n	n	43
SMILES	DAGLB inhibitor	sPLA2-III inh	NadD block	ARNT-TACC3 inh	Neddylation inh
Cc1ccc(S(=O)(=O)N2CCCC(C(=O)NCc3ccco3)C2)cc1 (configuration not stated)	x	n	x	x	x
CCN=C1S/C(=C\c2ccc(-c3cccc(C(=O)O)c3)o2)C(=O)N1CC	n	x	n	n	49
O=C(NCc1cccc(F)c1)[C@H]1[C@H](CO)[C@H]2Cn3c(cccc3=O)[C@@H]1N2C(=O)c1cnccn1	x	x	x	n	x
C[C@H](CO)N1C[C@H](C)[C@@H](CN(C)S(=O)(=O)c2cn(C)cn2)Oc2cc(C3=CCCCC3)ccc2S1(=O)=O	x	x	x	n	x
CN(C)c1nc(N/N=C/c2ccccc2O)nc(Nc2ccc(F)cc2)n1	n	n	n	47	n
CN(C)C(=O)c1cccc(-c2ccc3c(c2)[C@H]2[C@H](CCN2C(=O)c2ccncc2)[C@@H](CO)N3C)c1	x	x	x	n	x
O=[N+]([O-])c1ccc(O)c(/C=N/Nc2nn[nH]n2)c1	n	n	n	67	n

From PubChem BioAssay
